# Unmarked numbers belong to inactive results. How the calls were made is not given here.
# Biological target: Pantothenate synthetase (Mycobacterium tuberculosis (strain ATCC 25618 / H37Rv)) (UniProt P9WIL5)
# Assay: Recombinant Mtb pantothenate synthetase (PanC) inhibitors, coupled enzyme, confirmatory (AID 375);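 further: 0% = full reaction with vehicle and 100% = no enzyme background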
# Conditions: coupled enzyme assay; at 10 µM, hits give high values
# Pantothenate synthetase (Mycobacterium tuberculosis (strain ATCC 25618 / H37Rv)), sequence (P9WIL5 whole entry, looked up): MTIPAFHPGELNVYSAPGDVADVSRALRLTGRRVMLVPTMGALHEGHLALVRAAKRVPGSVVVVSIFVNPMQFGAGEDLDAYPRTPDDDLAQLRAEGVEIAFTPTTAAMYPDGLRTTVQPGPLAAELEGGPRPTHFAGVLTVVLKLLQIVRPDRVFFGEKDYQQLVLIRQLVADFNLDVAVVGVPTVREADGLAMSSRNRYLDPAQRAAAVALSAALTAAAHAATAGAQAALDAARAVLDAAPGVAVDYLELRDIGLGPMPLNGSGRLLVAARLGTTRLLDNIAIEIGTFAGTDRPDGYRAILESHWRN
row,Structure (SMILES),inhibition
1,COc1cc(Cn2c(C(=O)O)cc3sccc32)cc(OC)c1OC,0%
2,COC(=O)c1ccc(C2CC(=O)Nc3cc(OC)c(OC)c(OC)c32)cc1 (centres undefined),0%
3,CCCN(CC1CC1)C(=O)Nc1ccccc1C,1%
4,COc1ccc(NC(=O)CSc2nnc(-c3ccccc3C)n2C)cc1,0%
5,COCC(=O)Nc1c(C(=O)Nc2ccccc2OC)oc2ccccc12,1%
6,CCOC(=O)CSc1nnc(-c2ccc(S(=O)(=O)N3CCOCC3)cc2)n1-c1ccccc1,3%
7,CSC1=C(C#N)C(C)CC(=O)N1 (centres undefined),0%
8,CC(=O)N1CCN(C(C)=O)C1c1ccccc1,2%
9,CC(C)(C)c1ccc(-c2nnc(SCCC#N)n2C2CCCC2)cc1,0%
10,Cc1ccnc(SCCn2c(N3CCCCC3)nc3c2c(=O)n(C)c(=O)n3C)n1,0%
11,CC(=O)N(C(C)=O)c1cccc2c(N(C(C)=O)C(C)=O)cccc12,1%
12,CCCc1cc(=O)[nH]c(SCc2ccccc2)n1,0%
13,N#Cc1cc2c(nc1SCC(=O)Nc1sc3c(c1C#N)CCC3)CCCCC2,0%
14,COC(=O)CSc1nnc(-c2cccs2)n1-c1ccc(Cl)cc1,4%
15,Cn1ccnc1SCCC#N,7%
16,O=C(Nc1ccc(N2CCCC2=O)cc1)c1cccc(F)c1,4%
17,CC(NC(=O)Cc1cccs1)c1ccc2c(c1)OCO2 (centres undefined),0%
18,Cc1cccc(-c2cc3nc4c(c(N5CCC6(CC5)OCCO6)n3n2)CCCC4)c1,4%
19,COc1ccc(C(=O)NCCn2ccc3ccccc32)cc1,0%

# Reference: PubChem BioAssay
